An excerpt weighted towards active compounds, which were near 21% of everything screened.
Pf growth 96h = P. falciparum growth inhibition at 96 hour, primary screen for plastid delayed-death inhibitors | 320,000 tested, 6.9% active | P. falciparum luciferase reporter growth, 96 h | Potency, µM (doses to about 28.7 µM), for the others: at the highest dose activity change, negative = inhibition, actives largely listed as inhibitors; also: potency is read from the fitted curve at half-maximal effect; % is scaled to controls: 0 for no effect and ±100 for the full control effect
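Infected RBCs, 2% Hct / 0.05% parasitemia final; luciferase-reporter P. falciparum; cpd 96 h, 37 C, 5% CO2; luciferase detection reagent; luminescence.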
Pf growth 48h = P. falciparum growth inhibition at 48 hours (one generation). P. falciparum luciferase growth in erythrocytes, 48 h. Potency, µM (highest dose often 28.7 µM), for inactives: at the top dose activity change, negative = inhibition, hits mostly inhibitors. 310,000 tested, 5.9% active. AID 504832; also: potency is read from the fitted curve at half-maximal effect; % is scaled to controls: 0 for no effect and ±100 for the full control effect
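Parasite viability was followed by luminescence of a genomically integrated firefly luciferase. Cultures held 0.1% parasitemia at 2% hematocrit (final), incubated under 5% CO2 at 37 C.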
HCV inhibitor = HCV inhibition; Huh7.5.1 HCVcc-Cre infection, luciferase reporter, 44 h; Potency, µM (doses to about 41.8 µM), inactives show at the highest dose activity change, negative = inhibition, usual class: inhibitors; 340,000 tested, 3.4% active; AID 651820; also: potency is read from the fitted curve at half-maximal effect; % is scaled to controls: 0 for no effect and ±100 for the full control effect
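Reporter virus HCVcc-Cre (~0.5 moi) infects cells exposed to compound; seeding density 1,000 cells/well with 4 h settling beforehand. Luminescence, 15 sec read, taken 44 h post-infection following a 15 min RT substrate incubation.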
Shiga toxin inh = Shiga toxin inhibition; AID 2315; Vero cells, Shiga toxin protein synthesis inhibition reporter; inhibition, % at 38.7 µM; 290,000 tested, 9.2% active; in the data active = inhibition mostly above about 28%, no sharp cut-off; inactive = mostly below about 43%; also: 0% is about no effect
HCMV inh = inhibitors of human cytomegalovirus | HFF cells, HCMV-luciferase reporter, 72 h; hits give low values | activity change, negative = inhibition, % at 57.5 µM | 410,000 tested, 4.5% active | AID 1259415; in the data active = activity change below about -60%; inconclusive = no clear call, values can overlap the other calls; inactive = above about -39%; also: % is scaled to controls: 0 for no effect and ±100 for the full control effect
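Compounds were evaluated in HFFs infected with an HCMV luciferase reporter virus (MOI 1 PFU/cell). Luciferase in lysates collected 72 h post infection served as the replication measure.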
Cycloheximide cs = counter-screen hit for Shiga toxin inhibitors, cycloheximide; max response, %; 300,000 tested, 12% active; cell reporter, cycloheximide protein synthesis inhibition counterscreen; in the data active = max response mostly above about 13%, no sharp cut-off; inactive = mostly below about 14%; also: read at 38.3 µM for the half of the compounds with a filed dose; 0% is about no effect
The depositor's hits bear a star; i = inactive; ? = inconclusive; nt = no result given; + = active, no number; [ ] = another dose, or the depositor's remark. Unless noted, calls follow the shape of the dose curve; as a rule, active = well fitted inhibition curve with a large enough effect; inconclusive = small, poorly fitted or top-dose-only effect, or another doubt; inactive = no such curve, though single readings can be large or run the other way.

SMILES	Pf growth 96h	Pf growth 48h	HCV inhibitor	Shiga toxin inh	HCMV inh	Cycloheximide cs
COc1cc(C(=O)OCC(=O)c2c(N)n(C)c(=O)n(C)c2=O)ccc1OCCC(C)C	11.0%	3.5%	-4.5%	-11.8	98.1	-2.8
COc1ccccc1NC(=O)C1CCN(S(=O)(=O)c2ccc3c(c2)NC(=O)C(C)S3)CC1 (centres undefined)	?	11.7µM*	?	-4.3	0.0	4.3
CCCCCOc1ccc(Cl)cc1CN1CCOCC1	?	nt	3.7%	46.8	4.0	24.0*
O=C(Nc1ccc(F)c(Cl)c1)Nc1ccc(Cl)cn1	28.2%	2.6%	?	14.4	?	-1.0
Cc1ccccc1Oc1ccc(Oc2ccccc2C)nn1	-24.9%	?	-50.5%	116.4*	-8.4	30.7*
CCOC(=O)CC(=O)CSc1nc(CC)c(C)cc1C#N	?	-22.3%	14.6%	4.3	-89.1*	14.8
CCN(CC)C(=O)C(=O)N/N=C/c1ccc(F)cc1	4.1%	28.5%	9.5%	0.3	-19.0	-1.4
O=C(N=C1N=C2C=CC(Br)=CN2Cc2ccccc21)c1ccc([N+](=O)[O-])cc1[N+](=O)[O-]	-99.7%	?	-22.5%	60.6*	57.2	40.0*
CC1(C(=O)N/N=C/c2ccccc2)CC1(Br)Br (centres undefined)	?	34.7%	18.3%	16.4	43.4	17.6
Clc1ccccc1CONc1ncnc2nonc12	141.8%	209.7%	1.7%	+	?	30.6*
CCc1ccccc1N1CC(C(=O)Nc2nccs2)CC1=O (centres undefined)	2.8%	18.9%	22.7%	10.7	-3.5	-2.9
CCOc1cnc(-c2ccc(OC)cc2)o1	78.4%	80.5%	6.3%	54.6*	91.2	15.2*
COCCn1c(=O)[nH]c2cc(C(=O)OC)ccc2c1=O	?	41.8%	12.3%	-4.1	-7.3	1.5
FC(F)(F)Oc1ccc(Nc2nc3ccccc3o2)cc1	?	123.7%	-12.0%	76.8*	68.9	33.1*
O=C(COc1cccnc1[N+](=O)[O-])NCc1ccc(F)cc1	32.7%	15.7%	11.4%	-6.7	-29.1	-4.6
O=c1c2ccccc2nc(/C=C/c2ccc3c(c2)OCO3)n1-c1cccc(O)c1	?	?	-11.4%	-5.2	?	0.9
O=C(NCCCN1CCN(c2ccccc2F)CC1)c1nnc(Cc2ccc(Cl)cc2Cl)o1	nt	nt	nt	nt	-3.1	nt
COC(=O)c1ccc(CSc2nnc(CS(=O)Cc3ccc(Br)cc3)n2-c2ccccc2)cc1 (centres undefined)	?	?	14.1µM*	-14.0	-16.6	-3.4
COc1ccc(C(=O)NCCS(=O)(=O)N2CCCC2)cc1	39.3%	31.3%	-20.9%	nt	7.7	nt
COc1ccc(C(C(=O)NCC2CCCO2)N(C(=O)c2snc(C(N)=O)c2N)c2ccccc2)cc1OC (centres undefined)	?	?	-16.0%	-5.9	-9.9	-3.9
COc1ccc(/C=N/n2c(N)nc3ccccc32)cc1OC	13.5%[5.75 µM]	?	-10.2%	50.5	18.6	28.9*
COc1cccc(N/C(SCc2ccccc2Cl)=C(/C#N)C(=O)NCc2cccs2)c1	?	10.4µM*	-3.7%	-7.4	-39.2	5.4
CCn1nc(C)c(CN2CCN(Cc3cccc(OC)c3)C(CCO)C2)c1C (centres undefined)	11.7µM*	-2.5%	10.9%	-11.3	17.9	4.2
CCCCn1c(N)c(N(CCOC)C(=O)COC(=O)C(C)(C)Oc2ccc(Cl)cc2)c(=O)[nH]c1=O	34.5%	?	-11.7%	nt	-22.3	nt
CC1(C)OC(=O)C(=CNc2ccccc2)C(=O)O1	i	2.2%	20.4%	26.5	6.2	16.0
SMILES	Pf growth 96h	Pf growth 48h	HCV inhibitor	Shiga toxin inh	HCMV inh	Cycloheximide cs
COc1ccc(NC(=O)CN(C)C(=O)c2cn(-c3ccccc3)nc2-c2ccc(OC)cc2)cc1	?	13.1µM*	0.0%	nt	-23.6	nt
CN(C)C(=O)Oc1ccc(OCc2n(C)c3ccccc3[n+]2C)cc1	2.33µM*	?	15.6%	-3.1	-6.0	-1.6
COc1ccccc1CC(=O)NNC(=O)c1cccs1	0.262µM*	17.0%	5.3%	-6.3	65.6	1.0
CP(=O)(Nc1ccc(Cl)cc1)c1nc2c(s1)CCCC2 (centres undefined)	30.9%	72.5%	?	1.5	-15.9	8.5
COc1ccc(/C=N/n2c(C)nnc2C)c(OC)c1OC	36.3%	0.7%	-7.3%	68.2*	119.8	5.9
COc1ccc(/C=N/NC(=O)c2ccc(NC(C)=O)cc2)cc1COc1ccc(F)cc1F	29.8%	10.5%	-16.4%	-5.7	-24.5	-5.8
CCc1nn(-c2ccccc2)c(=S)c2ccccc12	4.8%	-9.1%	?	-8.9	-63.1*	-1.2
COc1ccccc1NC(=O)CN(c1cc(C)cc(C)c1)S(=O)(=O)c1c(C)[nH]c(=O)[nH]c1=O	nt	nt	nt	nt	13.0	nt
Fc1cccc(NC(=S)NCCCN2CCOCC2)c1	131.2%	6.2%	-5.2%	-23.4	-29.6	1.6
Cc1c(NC(=O)CCC(=O)N2CCCCC2)c(=O)n(-c2ccccc2)n1C	0.828µM*	0.6%	-3.1%	27.5	-8.1	-2.7
COc1ccc(-c2cc(C(=O)N/N=C(\C)c3ccco3)c3ccccc3n2)c(OC)c1	13.1µM*	9.28µM*	-19.1%	-2.6	18.2	-3.5
O=C(OCC(=O)c1ccccc1Br)c1ccncc1	12.5%	?	24.4%	62.6*	-22.3	24.2*
Cc1ccc(NC(=O)NN2CCOCC2)cc1	?	46.3%	-5.6%	29.2	37.3	16.0*
Nc1ccc2nc(N3CCOCC3)sc2c1	212.9%	247.5%	-7.0%	139.8*	26.7	41.4*
CSc1nnnc2ccccc12	nt	nt	-10.9%	nt	-0.5	nt
COCCC(=O)N1CCC(n2nccc2NC(=O)c2ccccc2C)CC1	?	14.1%	13.1%	-3.7	-26.5	1.0
CCC(=O)NC1=C(Nc2ccc(N)cc2)C(=O)c2ccccc2C1=O	?	?	?	96.4*	-4.8	27.4*
O=C1CN2C(=Nc3ccc(Br)cc3C2c2ccccc2)CCN1 (centres undefined)	24.3%	-12.5%	15.8%	-5.5	-4.0	0.7
O=c1oc2ccccc2nc1/C=C(\O)c1ccc(Br)cc1	?	1.85µM*	5.2%	38.8*	nt	26.9*
COC1=C(OC)C(=O)C(C/C=C(\C)CC/C=C(\C)CC/C=C(\C)CC/C=C(\C)CC/C=C(\C)CC/C=C(\C)CC/C=C(\C)CC/C=C(\C)CC/C=C(\C)CCC=C(C)C)=C(C)C1=O	-1.5%	-6.4%	nt	-5.1	nt	-4.7
CN(C(=O)CSc1nnc(-c2ccc(OC(F)F)cc2)n1N)C1CCS(=O)(=O)C1 (centres undefined)	8.9%	27.1%	10.5%	nt	-5.9	nt
CN(C)c1ccc(/C=N/NC(=O)c2ccc(Cl)cc2)cc1	78.8%	34.7%	-9.4%	18.2*	?	2.4
NNC(=O)C(Cc1cnc[nH]1)NC(=O)OCc1ccccc1 (centres undefined)	19.0%	5.0%	7.0%	2.5	-27.7	-4.3
Cn1c(SCCOc2ccccc2Cl)nnc1-c1cccs1	?	-21.5%	7.3%	38.7*	?	25.9*

Source: PubChem
